Screen size: about 200,000 compounds; about 720 (0.36%) were called active. Not shown: some 8% with an inconclusive outcome. The call rests on the fitted dose curve; in most records, active means well fitted activation curve with a large enough effect; inconclusive means small, poorly fitted or top-dose-only effect, or effect the other way, or another doubt; inactive means flat fitted curve, though single readings scatter. The list shows a part of the results.
target: Lysosomal alpha-glucosidase (Homo sapiens) (UniProt P10253); experiment: qHTS Assay for Activators of Human alpha-Glucosidase as a Potential Chaperone Treatment of Pompe Disease; conditions: purified enzyme, 4-MU-alpha-glucoside fluorescence, 20 min; series mostly up to 76.9 µM; activity change, positive = activation: at the top concentration; further: nearly all actives have a fitted effect of over 80% in size;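 on activity change, positive = activation: 0% = no enzyme basal signal and 100% = uninhibited enzyme activity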
How it was run: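 Compounds titrated up to 77 uM against 4 nM enzyme and 400 uM methylumbelliferyl substrate at room temperature, 20 min, pH 5.0. Basic stop, then 4-methylumbelliferone fluorescence (365/440 nm) normalized to no-enzyme and enzyme controls; Hill-equation AC50.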
Potency means the concentration at half of the fitted maximal effect.

Potency, active:
COc1cccc(-c2nc(N3CCN(Cc4ccccc4)CC3)c3ccccc3n2)c1O 39.8 µM
COC(=O)C1=CN(C)C=C(C(=O)OC)C1c1ccc(Cl)cc1Cl 25.1 µM
COc1cc2c(cc1OC)C(C)N(C(=O)c1cc3c(s1)-c1ccccc1OC3)CC2 (centres undefined) 39.8 µM
COC(=O)c1cc2c(=O)n3ccccc3nc2n(C)c1=N 25.1 µM
CCOCCCn1c(=NC(C)=O)c(C#N)cc2c(=O)n3cccc(C)c3nc21 31.6 µM
Nc1c(C(=O)NCCN2CCOCC2)c2nc3ccccc3nc2n1-c1cccc(F)c1 35.5 µM
COCCN1C=C(C(=O)OC)C(c2ccccc2Cl)C(C(=O)OC)=C1 31.6 µM
CN1c2ccccc2-c2nc3ccccc3n2C1c1cccs1 (centres undefined) 35.5 µM
COc1cccc(-c2cc3nc(-c4ccccc4)cc(N4CCC5(CC4)OCCO5)n3n2)c1 39.8 µM
COc1cc(C2NC(=S)NC(c3ccccc3)=C2C(C)=O)cc(Br)c1OCC(N)=O (centres undefined) 28.2 µM
OCCN(CCO)c1ccc2ccccc2c1 35.5 µM
Cc1ccc2sc(-c3ccc(NC(=O)/C=C\C(=O)O)cc3)nc2c1 39.8 µM
Cc1c(-c2cccc(NC(=O)c3cccs3)c2)nc2ncccn12 31.6 µM
CC(=O)Nc1nc2ccc(-c3nc4ccccc4o3)cc2s1 25.1 µM
COC(=O)C1=CN(Cc2cccs2)C=C(C(=O)OC)C1c1cccc(OC)c1OC 25.1 µM
CN(C)S(=O)(=O)c1cccc(-c2cn3cccnc3n2)c1 39.8 µM
O=C(c1cc2c(=O)n3ccccc3nc2s1)N1CCc2ccccc2C1 44.7 µM
O=C(c1cc2c(=O)n3ccccc3nc2s1)N1CCN(Cc2ccc3c(c2)OCO3)CC1 35.5 µM
CCOC(=O)c1cc2c(=O)n3ccccc3nc2n(Cc2ccco2)c1=NC(=O)c1ccccc1OC 31.6 µM
COCCNc1cc(C)c(C#N)c2nc3ccccc3n12 35.5 µM
Cc1cc(-n2c(=O)c(C#N)cc3c(=O)n4ccccc4nc32)no1 35.5 µM
COC(=O)Cc1c(C)c2ccc(O)c(CN3CCCC(C)C3)c2oc1=O (centres undefined) 35.5 µM
Cc1cc(=O)n2ccccc2c1C#N 35.5 µM
CN(C)Cc1c(O)c(Cl)cc2c3c(c(=O)oc12)CCCC3 35.5 µM
Cc1c(C)c2cc(Cl)c(O)c(CN(C)C)c2oc1=O 39.8 µM
COC(=O)C1=CN(Cc2cccs2)C=C(C(=O)OC)C1c1cccc(Cl)c1 35.5 µM
C/C(=N\NC(=O)CC#N)c1cc2ccc(O)cc2oc1=O 35.5 µM
COCCNC(=O)c1c(N)n(CCCn2ccnc2)c2nc3ccccc3nc12 35.5 µM
COc1cc(C(=O)Nc2cc(-c3cn4cccnc4n3)ccc2C)cc(OC)c1OC 35.5 µM
C=CCn1cc(-c2ccccc2)cc(C#N)c1=O 35.5 µM
COc1cc(C(=O)Nc2sc3c(c2C(=O)NCc2ccco2)CCCC3)cc(OC)c1OC 28.2 µM
COC(=O)c1ccc2nc(Nc3nc4c(F)cc(F)cc4s3)sc2c1 6.31 µM
Cc1csc2ncc(C(=O)Nc3ccon3)c(=O)n12 35.5 µM
CCC(=O)Nc1c(C#N)c2nc3ccccc3nc2n1-c1ccccc1C 39.8 µM
N#Cc1c(-c2ccco2)cc(-c2cccnc2)nc1N 28.2 µM
CC1CCCN(CCCNC(=O)c2coc3nc4ccccc4nc23)C1 (centres undefined) 22.4 µM
Cc1cc(=O)oc2cc3c(cc12)OCCN3 35.5 µM
Cc1ccc2nc3c(cc(C#N)c(=O)n3CCN3CCOCC3)c(=O)n2c1 28.2 µM
CCS(=O)(=O)Nc1ccc(C2=NN(C(C)=O)C(c3cccs3)C2)cc1 (centres undefined) 35.5 µM
c1coc(CNc2nc(N3CCCCC3)nc3ccccc23)c1 39.8 µM
CCCCOc1ccccc1C1C(C(=O)OC)=CN(CC)C=C1C(=O)OC 35.5 µM
COCc1cc(=O)n2c([nH]c3ccccc32)c1C#N 35.5 µM
Cc1c(C#N)c(N)nc2c3c(sc12)NC(=O)CC3c1ccccc1 (centres undefined) 5.01 µM
Cc1cc(=O)oc2cc(OC(=O)CCN3C(=O)c4ccccc4C3=O)ccc12 25.1 µM
CCCCC[n+]1cccc2c3ccccc3ccc21 35.5 µM
CCC(N=c1cc(-c2ccc(OC)cc2)oc2ccc(C)cc12)C(=O)O (centres undefined) 31.6 µM
COc1ccccc1-c1cc(C(F)(F)F)c(C#N)c(=O)[nH]1 39.8 µM
Cc1ccc(Cc2c(C)c(C#N)c3[nH]c4ccccc4n3c2=O)cc1 35.5 µM
Cc1ccc(-c2cc(C(=O)O)c3sc(N4CCCCC4)nc3n2)cc1 28.2 µM
CCOC(=O)c1cc(C(=O)OCC)c2ccccn2c1=O 35.5 µM
Nc1ccc(-c2nc3ccc(N)cc3[nH]2)cc1 39.8 µM
CC(=O)Nc1ccc(C2=NN(c3ccccc3)C(c3cccs3)C2)cc1 (centres undefined) 28.2 µM
CCN(c1ccccc1)S(=O)(=O)c1cc(C(=O)Oc2ccc3c(C)cc(=O)oc3c2)ccc1C 28.2 µM
N#C/C(=C(/O)CCCl)c1ccccn1 39.8 µM
Cc1cccn2c(=O)c3cc(C#N)c(=O)n(Cc4cccnc4)c3nc12 3.98 µM
CCc1cc(=O)oc2c(CN3CCCC3)c(O)c(Cl)cc12 39.8 µM
Cc1cc(=O)oc2cc(OC(=O)c3cncc(Br)c3)ccc12 17.8 µM
COC(=O)CNC(=O)COC(=O)c1cc(Cl)cc(Cl)c1N 39.8 µM
O=C1c2cnc3ncnn3c2CC2c3ccccc3CCN12 (centres undefined) 12.6 µM
Cc1cccc(C2=NN(c3ccc(Br)cc3)[C@@H](C(=O)N3CCOC3=O)[C@@H]2c2ccc(F)cc2)c1 31.6 µM
CCOc1ccc2nc(N3CCOCC3)nc(C)c2c1 39.8 µM
C=CCn1c(N)c(C(=O)OC(C)CC)c2nc3ccccc3nc21 (centres undefined) 31.6 µM
Nc1ccc(-c2nc3ccc(-c4nc5ccccc5o4)cc3[nH]2)cc1 28.2 µM

Activity change, positive = activation, inactive:
CCOC(=O)/C(C#N)=C/c1cn(CCC(=O)O)nc1-c1ccc(Br)cc1 9.4e-05%
